# For some assays here: Potency and affinity values are given separately. Some of the results follow. The source made the active and inactive calls. Unless noted, how the calls were made is not given here.
# Legend:
# [1] = biological target: Ras-related C3 botulinum toxin substrate 1 (Homo sapiens) (UniProt P63000); test: inhibition of wildtype Rac1 nucleotide loading – biochemical, multiplex bead flow cytometry, dose response (AID 1340;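 active means dose curve with midpoint inside tested range, moderate steepness, plateau gap beyond fit error, low compound glow and bead-link interference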); conditions: GST-Rac1 beads, Bodipy-FL-GTP binding; at 100 µM (top of the series) unless noted
# [2] = biological target: Regulator of G-protein signaling 4 (Homo sapiens) + Guanine nucleotide-binding protein G(o) subunit alpha (Homo sapiens) (UniProt P49798+P09471); test: small molecules altering RGS protein interactions with GNAO1 – biochemical, multiplexed beads, flow cytometry, RGS4/7/8/16/19, primary screen (AID 1504); conditions: multiplexed bead flow cytometry, at 10 µM;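 further: fluorescently labeled Galpha-o bound to GDP with aluminium fluoride binding biotinylated RGS beads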
# Chain of Regulator of G-protein signaling 4 (Homo sapiens) + Guanine nucleotide-binding protein G(o) subunit alpha (Homo sapiens) (P09471 whole entry, looked up): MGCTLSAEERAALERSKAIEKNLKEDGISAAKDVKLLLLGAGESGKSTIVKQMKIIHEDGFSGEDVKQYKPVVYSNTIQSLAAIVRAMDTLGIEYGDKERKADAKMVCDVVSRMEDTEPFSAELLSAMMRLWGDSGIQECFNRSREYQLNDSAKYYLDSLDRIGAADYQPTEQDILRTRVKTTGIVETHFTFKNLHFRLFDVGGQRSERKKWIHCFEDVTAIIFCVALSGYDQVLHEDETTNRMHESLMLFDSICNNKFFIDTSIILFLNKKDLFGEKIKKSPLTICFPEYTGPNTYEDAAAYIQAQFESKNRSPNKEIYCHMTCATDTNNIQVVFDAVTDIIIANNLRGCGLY
# Chain of Regulator of G-protein signaling 4 (Homo sapiens) + Guanine nucleotide-binding protein G(o) subunit alpha (Homo sapiens) (P49798 whole entry, looked up): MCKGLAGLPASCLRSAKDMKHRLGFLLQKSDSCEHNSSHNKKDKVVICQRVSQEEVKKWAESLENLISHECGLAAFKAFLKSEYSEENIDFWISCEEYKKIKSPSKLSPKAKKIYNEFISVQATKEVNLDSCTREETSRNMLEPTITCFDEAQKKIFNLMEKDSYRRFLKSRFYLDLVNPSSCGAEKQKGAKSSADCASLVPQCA
# [3] = biological target: GTPase HRas (Homo sapiens) (UniProt P01112); test: blockade of GTP loading onto mutant Ras – biochemical, activated mutant, multiplex bead flow cytometry, dose response (AID 1341;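 active means dose-response curve with midpoint inside the tested range, moderate steepness, significant amplitude and little compound fluorescence or bead-attachment interference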;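 further: GST-tagged constitutively activated Ras mutant immobilized on beads and multiplexed with other GTPases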)
# [4] = yeast TOR reporter LAP4-GFP level changes – cell-based, second cherry pick, flow cytometry, confirmation (AID 2621;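 active means GFP signal as percent of the solvent control above about 150%, meaning raised reporter expression, limit read from the data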;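 further: ratio of well median GFP fluorescence to plate DMSO mean so 100% = DMSO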); conditions: S. cerevisiae LAP4-GFP strain, 3 h, at 10 µM, stronger effect = higher value
# [5] = TOR pathway reporter MEP2-GFP, hit retest – S. cerevisiae, flow cytometry GFP, second cherry picks, confirmation (AID 2622;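 active means GFP signal above 150% of the solvent control wells, that is a rise of more than half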;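 further: median channel GFP fluorescence of all gated yeast cells per well; ratio of median GFP to plate DMSO average so 100% = DMSO level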); conditions: S. cerevisiae MEP2-GFP strain, 3 h, at 10 µM, stronger effect = higher value
# [6] = retest of hits on RPL19A-GFP strain – cell-based, S. cerevisiae, flow cytometry, second cherry pick, confirmation (AID 2623;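 active means under 65% GFP response relative to DMSO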;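 further: median GFP channel fluorescence per well over the all cells gate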); conditions: 3 h, at 10 µM, stronger effect = lower value, 100% means same as DMSO wells
# [7] = yeast TOR pathway CIT2-GFP reporter modulation – flow cytometry, second cherry pick, single plex, confirmation (AID 2624;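 active means GFP response vs DMSO above about 150%, limit read from the data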;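 further: median green fluorescence per well over all gated yeast cells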); conditions: S. cerevisiae CIT2-GFP strain, 3 h, at 10 µM, stronger effect = higher value, DMSO control wells read 100%
# [8] = yeast AGP1-GFP fluorescence change, single-dose confirmation – cell-based, flow cytometry, S. cerevisiae, cherry pick set 2 (AID 2643;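 active means over 150 percent of DMSO response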;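 further: median GFP channel fluorescence over all cells without mother daughter split; sample median GFP divided by mean DMSO control so 100% equals DMSO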); conditions: S. cerevisiae AGP1-GFP strain, 3 h, at 10 µM, stronger effect = higher value
# [9] = yeast AGP1-GFP fluorescence change, single-dose – cell-based, flow cytometry, S. cerevisiae, cherry picks, confirmation (AID 2273;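 active means GFP response above 150% of the DMSO level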;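 further: median GFP channel fluorescence over the whole cell population gate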); conditions: S. cerevisiae AGP1-GFP strain, 3 h, at 10 µM
# [10] = biological target: Integrin beta-1 (Homo sapiens) + Integrin alpha-4 (Homo sapiens) (UniProt P13612+P05556); test: alpha4beta1 integrin LIBS antibody binding reduction – U937 cells, HUTS-21 mAb, flow cytometry, validation set, VLA-4 allosteric modulator project, pilot screen (AID 2674;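 active means inhibition above 50%, about 3 SD of the validation set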;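 further: antibody binding induced by the VLA-4 ligand LDV present at three times its Kd; 0% = LDV ligand with antibody and no compound and 100% = antibody without LDV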); conditions: HUTS-21 LIBS mAb binding, at 6.7 µM, stronger effect = higher value, binding induced by LDV ligand
# Chain of Integrin beta-1 (Homo sapiens) + Integrin alpha-4 (Homo sapiens) (P05556 whole entry, looked up): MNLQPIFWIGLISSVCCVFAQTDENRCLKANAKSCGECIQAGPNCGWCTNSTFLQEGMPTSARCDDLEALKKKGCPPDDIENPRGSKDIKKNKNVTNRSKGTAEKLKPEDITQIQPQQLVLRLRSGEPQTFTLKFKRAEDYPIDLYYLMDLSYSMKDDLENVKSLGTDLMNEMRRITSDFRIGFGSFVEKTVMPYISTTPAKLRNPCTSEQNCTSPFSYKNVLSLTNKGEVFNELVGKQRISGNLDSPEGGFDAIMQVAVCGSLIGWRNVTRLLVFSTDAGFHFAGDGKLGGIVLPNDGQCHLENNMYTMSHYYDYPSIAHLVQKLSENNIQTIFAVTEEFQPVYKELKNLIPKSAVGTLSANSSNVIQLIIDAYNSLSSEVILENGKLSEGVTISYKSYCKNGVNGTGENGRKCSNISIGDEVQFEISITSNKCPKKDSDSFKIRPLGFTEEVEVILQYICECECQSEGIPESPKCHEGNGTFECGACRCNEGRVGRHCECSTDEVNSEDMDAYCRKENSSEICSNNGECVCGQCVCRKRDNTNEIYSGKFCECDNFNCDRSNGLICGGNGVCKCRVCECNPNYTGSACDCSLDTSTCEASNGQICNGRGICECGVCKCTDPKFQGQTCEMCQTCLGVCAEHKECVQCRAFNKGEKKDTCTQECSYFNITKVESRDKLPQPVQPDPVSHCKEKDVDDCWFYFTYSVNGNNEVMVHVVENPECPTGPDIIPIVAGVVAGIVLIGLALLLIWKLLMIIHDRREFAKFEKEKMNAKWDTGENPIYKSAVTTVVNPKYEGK
# Chain of Integrin beta-1 (Homo sapiens) + Integrin alpha-4 (Homo sapiens) (P13612 whole entry, looked up): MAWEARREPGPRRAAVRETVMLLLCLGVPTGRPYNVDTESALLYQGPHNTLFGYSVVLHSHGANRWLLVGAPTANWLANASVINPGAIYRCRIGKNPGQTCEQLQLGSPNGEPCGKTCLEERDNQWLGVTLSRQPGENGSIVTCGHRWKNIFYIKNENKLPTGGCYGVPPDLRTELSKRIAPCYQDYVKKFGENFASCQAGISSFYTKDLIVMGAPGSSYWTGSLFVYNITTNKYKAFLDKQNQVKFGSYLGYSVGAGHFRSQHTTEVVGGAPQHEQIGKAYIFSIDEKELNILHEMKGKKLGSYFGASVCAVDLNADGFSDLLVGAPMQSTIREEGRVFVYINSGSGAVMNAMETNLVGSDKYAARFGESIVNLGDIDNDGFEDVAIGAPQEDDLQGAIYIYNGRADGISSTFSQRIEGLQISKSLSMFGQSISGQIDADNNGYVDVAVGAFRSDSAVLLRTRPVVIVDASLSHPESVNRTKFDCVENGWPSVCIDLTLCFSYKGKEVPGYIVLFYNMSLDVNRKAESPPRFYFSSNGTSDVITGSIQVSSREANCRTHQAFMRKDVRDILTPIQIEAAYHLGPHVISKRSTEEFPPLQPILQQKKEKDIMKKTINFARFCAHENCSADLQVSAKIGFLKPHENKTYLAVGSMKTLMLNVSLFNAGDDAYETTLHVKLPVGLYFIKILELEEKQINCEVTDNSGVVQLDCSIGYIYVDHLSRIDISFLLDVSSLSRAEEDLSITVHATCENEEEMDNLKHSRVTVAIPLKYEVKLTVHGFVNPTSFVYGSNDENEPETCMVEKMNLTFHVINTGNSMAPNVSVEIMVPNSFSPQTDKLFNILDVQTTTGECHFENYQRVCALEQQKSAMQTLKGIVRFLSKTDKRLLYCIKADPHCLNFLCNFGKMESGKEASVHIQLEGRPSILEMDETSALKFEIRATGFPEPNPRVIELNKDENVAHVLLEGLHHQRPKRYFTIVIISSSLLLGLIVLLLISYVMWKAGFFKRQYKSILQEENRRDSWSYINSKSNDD
# [11] = calorie-restriction mimetic ROS inhibitors, yeast – validation compound set, pilot screen (AID 2706;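 active means superoxide response below 65% of plate, a cut near 3 SD across the whole screen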;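 further: yeast exposed to compound for one week at 30 degrees C before staining; 100% = mean of all compound wells on the same plate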); conditions: S. cerevisiae aging, superoxide DHE fluorescence; at 10 µM; stronger effect = lower value
# [12] = biological target: Beta-adrenergic receptor kinase 1 (Homo sapiens) (UniProt P25098); test: GRK2 binders displacing RNA aptamer, biochemical, validation, human GRK2, bead flow cytometry (AID 488806;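 active means aptamer binding inhibition above 30%, about 3 SD of noise from non-fluorescent compounds; inactive means inhibition at or below 30%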); conditions: bead-bound GRK2, FAM-aptamer displacement, at 10 µM, stronger effect = higher value
# Chain of Beta-adrenergic receptor kinase 1 (Homo sapiens) (P25098 whole entry, looked up): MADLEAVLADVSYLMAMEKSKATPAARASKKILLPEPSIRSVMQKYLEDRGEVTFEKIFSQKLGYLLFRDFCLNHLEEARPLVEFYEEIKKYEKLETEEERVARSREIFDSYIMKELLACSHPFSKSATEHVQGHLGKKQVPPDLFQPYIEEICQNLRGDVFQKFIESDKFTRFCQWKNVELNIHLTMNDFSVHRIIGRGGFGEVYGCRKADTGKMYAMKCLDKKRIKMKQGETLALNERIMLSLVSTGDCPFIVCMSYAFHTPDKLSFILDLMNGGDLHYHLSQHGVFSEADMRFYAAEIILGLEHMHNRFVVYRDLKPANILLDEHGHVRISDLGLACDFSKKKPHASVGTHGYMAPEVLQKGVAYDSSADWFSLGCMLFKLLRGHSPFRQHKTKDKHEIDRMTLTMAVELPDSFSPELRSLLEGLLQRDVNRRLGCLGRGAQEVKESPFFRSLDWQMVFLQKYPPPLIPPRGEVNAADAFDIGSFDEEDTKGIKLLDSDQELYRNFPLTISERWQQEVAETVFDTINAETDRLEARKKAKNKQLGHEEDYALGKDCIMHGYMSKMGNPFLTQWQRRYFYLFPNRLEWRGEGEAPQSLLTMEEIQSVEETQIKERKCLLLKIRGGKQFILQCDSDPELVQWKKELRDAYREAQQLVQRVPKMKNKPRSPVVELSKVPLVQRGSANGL
# [13] = biological target: Beta-2 adrenergic receptor (Homo sapiens) (UniProt P07550); test: agonist-induced loss of surface beta2AR – cell-based, FAP fluorogen, flow cytometry, validation set, pilot screen (AID 504459;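 active means percent response above 42, roughly 3 SD of non-fluorescent test compounds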;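 further: agonist-driven loss of surface beta2AR via internalization measured by FAP dye flow cytometry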); conditions: Am2.2-beta2AR cells, at 10 µM, stronger effect = higher value
# Chain of Beta-2 adrenergic receptor (Homo sapiens) (P07550 whole entry, looked up): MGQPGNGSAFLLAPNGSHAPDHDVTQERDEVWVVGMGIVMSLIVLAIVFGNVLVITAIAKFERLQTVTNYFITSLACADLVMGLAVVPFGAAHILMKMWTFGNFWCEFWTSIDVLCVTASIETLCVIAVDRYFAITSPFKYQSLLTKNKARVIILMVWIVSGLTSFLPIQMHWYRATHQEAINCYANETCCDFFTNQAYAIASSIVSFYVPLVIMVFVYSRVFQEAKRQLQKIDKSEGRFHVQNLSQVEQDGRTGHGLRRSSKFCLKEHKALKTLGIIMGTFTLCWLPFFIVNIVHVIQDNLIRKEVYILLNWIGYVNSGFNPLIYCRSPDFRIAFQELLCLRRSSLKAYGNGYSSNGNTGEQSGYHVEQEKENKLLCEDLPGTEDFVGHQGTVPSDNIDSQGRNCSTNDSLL
# [14] = biological target: AP-2 complex subunit beta (Homo sapiens) (UniProt P63010); test: beta-arrestin/AP2 interaction blockers – biochemical, validation set, GST-AP2 beads, flow cytometry, pilot screen (AID 504541;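 active means inhibition above 54%, about 3 SD of non-fluorescent compounds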;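 further: AP2 carries R879A mutation and is captured from E. coli lysate; bead-bound FITC arrestin peptide fluorescence measuring arrestin peptide binding to AP2; 0% = DMSO wells and 100% = excess unlabeled arrestin peptide control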); conditions: FITC arrestin peptide, at 10 µM, stronger effect = higher value, AP2 beta2 appendage fragment, R879A mutant
# Chain of AP-2 complex subunit beta (Homo sapiens) (P63010 whole entry, looked up, the tested form may be a part, one chain of several): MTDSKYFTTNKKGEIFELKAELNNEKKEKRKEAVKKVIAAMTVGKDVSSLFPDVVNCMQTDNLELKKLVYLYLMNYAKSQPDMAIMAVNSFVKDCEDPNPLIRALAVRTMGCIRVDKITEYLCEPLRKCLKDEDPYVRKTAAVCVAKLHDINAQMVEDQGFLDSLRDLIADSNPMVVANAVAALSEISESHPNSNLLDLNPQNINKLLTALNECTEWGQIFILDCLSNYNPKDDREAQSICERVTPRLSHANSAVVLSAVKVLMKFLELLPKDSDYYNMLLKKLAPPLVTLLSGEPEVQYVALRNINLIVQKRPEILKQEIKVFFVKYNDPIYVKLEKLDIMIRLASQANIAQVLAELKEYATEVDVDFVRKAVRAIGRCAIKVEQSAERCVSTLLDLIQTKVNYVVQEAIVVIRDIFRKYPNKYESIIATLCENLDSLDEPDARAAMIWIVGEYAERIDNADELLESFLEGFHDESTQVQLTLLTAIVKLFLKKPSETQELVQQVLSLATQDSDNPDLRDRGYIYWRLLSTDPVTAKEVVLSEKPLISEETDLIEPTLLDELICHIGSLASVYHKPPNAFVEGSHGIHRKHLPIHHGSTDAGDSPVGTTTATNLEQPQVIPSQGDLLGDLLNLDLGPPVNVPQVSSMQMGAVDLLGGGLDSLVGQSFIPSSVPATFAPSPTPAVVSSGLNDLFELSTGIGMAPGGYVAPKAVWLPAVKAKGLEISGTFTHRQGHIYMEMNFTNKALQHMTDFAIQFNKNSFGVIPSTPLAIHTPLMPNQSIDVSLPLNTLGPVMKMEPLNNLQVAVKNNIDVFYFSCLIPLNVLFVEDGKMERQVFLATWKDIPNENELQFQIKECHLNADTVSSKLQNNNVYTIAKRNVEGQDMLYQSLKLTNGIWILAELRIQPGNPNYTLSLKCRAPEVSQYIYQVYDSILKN
# [15] = cytosolic pH regulators acting via V-ATPase – S. cerevisiae, pHLuorin, HTS validation (AID 504600; in the data active means response above about 15%;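 further: plate controls were DMSO for no effect and reference compound for full effect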); conditions: V-ATPase proton transport, at 10 µM, stronger effect = higher value
# [16] = test system: anti-desmoglein-3 scFv antibody binding to human DSG3; test: blockers of pathogenic pemphigus antibody–desmoglein-3 binding – biochemical, validation compound set, bead-based, flow cytometry, pilot screen (AID 588368;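 active means binding below the plate cutoff, the plate median minus 3 SD, with a reading above zero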;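 further: signal is the median channel fluorescence of bead-bound GFP antibody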); conditions: Protein G beads, DSG3-Fc, scFv-GFP binding, at 10 µM, stronger effect = lower value
# [17] = Nile Red efflux blockade in pump-expressing yeast – validation compound set, multiplex, phenotypic, pilot screen (AID 588506;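 active means efflux inhibition above 0.42, the validation set average plus 4 SD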;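 further: Nile Red retained in cells so higher fluorescence means more efflux inhibition; 0 = negative control wells and 1 = enniatin B 25 µM full block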); conditions: S. cerevisiae pump-expressing triplex, Nile Red efflux flow cytometry; at 10 µM; stronger effect = higher value; the pumps come from Candida albicans
# [18] = biological target: ATP-binding cassette sub-family B member 6 (Homo sapiens) (UniProt Q9NP58); test: blockers of ABCB6-driven porphyrin uptake – K562-ABCB6 cells, flow cytometry, validation set, pilot screen (AID 588550;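 active means inhibition above the screen-wide mean plus 3 SD, about 51%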;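 further: 0% = DMSO wells and 100% = benzethonium chloride 70 µM positive control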); conditions: K562-ABCB6 porphyrin accumulation, 1 h, at 10 µM, stronger effect = higher value
# [19] = AML differentiation inducers, ER-HoxA9 marrow cells – cell-based, GFP/MAC1 double positive, flow cytometry, validation set, primary screen (AID 588685;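 active means differentiation response of at least 50%, scaled between solvent and reference control, from cells with both markers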;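 further: compound exposure lasts four days before antibody staining and flow analysis; 0% = DMSO wells and 100% = 5 µM fulvestrant positive control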); conditions: stronger effect = higher value, normalized: vehicle 0, fulvestrant 100
structure (smiles),measurement,setting,value
CCN(CC)c1ccc(/C=C(\C#N)C(=O)c2ccc(Br)cc2)cc1,"GTP binding signal, raw median fluorescence (lower = inhibition) (MCF (arbitrary fluorescence units))",[1],0
Cc1c(CN2CCCC(C(=O)c3cccc(Cl)c3)C2)c(=O)n(-c2ccccc2)n1C (stereo not given),RGS4–Galpha-o binding response,[2],107% (active)
Oc1ccc(-c2onc3ccc(Cl)cc23)cc1,RGS4–Galpha-o binding response,[2],118% (active)
CCCn1c(C)cc(C(=O)COC(=O)c2c(C)nn(-c3ccccc3)c2C)c1C,RGS4–Galpha-o binding response,[2],76.2% (active)
O=C(CN1CCOCC1)Nc1ccccc1,RGS4–Galpha-o binding response,[2],115% (active)
COc1ccc(-c2nn(-c3ccccc3)cc2C(=O)Nc2nccs2)cc1OC,RGS4–Galpha-o binding response,[2],90.3% (active)
Cc1cc(C)nc(/N=C2\NC(=O)CC(C(=O)O)N2c2ccc(Cl)cc2Cl)n1 (stereo not given),RGS4–Galpha-o binding response,[2],117% (active)
O=C(O)/C=C/c1cn(Cc2ccccc2)nc1-c1cccs1,outcome,[3],inactive
CC(C)(C)NC(=O)c1cccc(NC(=O)Cc2ccc(Br)cc2)c1,RGS4–Galpha-o binding response,[2],79.3% (active)
Cc1ccc(-n2c(SCC(=O)Nc3ncc(Cl)cc3Cl)nc3ccccc32)cc1,RGS4–Galpha-o binding response,[2],86.2% (active)
CCN(CC)S(=O)(=O)c1cccc(-c2n[nH]c(=S)n2/N=C/c2ccc(C(=O)OC)cc2)c1,RGS4–Galpha-o binding response,[2],108% (active)
NC(=O)Cc1ccc2sc(-c3ccccc3)nc2c1,RGS4–Galpha-o binding response,[2],94.3% (active)
O=c1[nH]c2ccccc2s1,RGS4–Galpha-o binding response,[2],88.6% (active)
COc1ccc(C(=O)NNc2cc(C)nc(NNC(=O)c3ccc(OC)cc3)n2)cc1,RGS4–Galpha-o binding response,[2],79.6% (active)
Fc1cc(F)c2nc(Nc3nc4c(F)cccc4s3)sc2c1,RGS4–Galpha-o binding response,[2],110% (active)
CCOC(=O)CSc1nc2c(c(=O)n(Cc3ccccc3Cl)c(=O)n2C)n1C,RGS4–Galpha-o binding response,[2],74.3% (active)
CC(NC(=O)COC(=O)C1CCN(S(=O)(=O)c2ccccc2C(F)(F)F)CC1)c1ccccc1 (stereo not given),RGS4–Galpha-o binding response,[2],118% (active)
CN(C)CCNC(=O)/C(=C/c1cccc([N+](=O)[O-])c1)NC(=O)c1ccccc1,RGS4–Galpha-o binding response,[2],119% (active)
CCCC(=O)N=c1sc2cccc(F)c2n1C,RGS4–Galpha-o binding response,[2],58.4% (active)
CC(C)Cc1nc(Nc2ccc(S(=O)(=O)N3CCCC3)cc2)c2nnn(Cc3ccccc3)c2n1,RGS4–Galpha-o binding response,[2],135% (active)
CC1CCN(c2ncccc2C(=O)O)CC1,"GTP binding signal, raw median fluorescence (lower = inhibition) (MCF (arbitrary fluorescence units))",[1],407
Cc1ccccc1NC(=S)N(CCCN1CCOCC1)Cc1cccs1,RGS4–Galpha-o binding response,[2],105% (active)
CC(=O)N1CC[n+]2c(-c3ccc([N+](=O)[O-])cc3)csc21,RGS4–Galpha-o binding response,[2],57% (active)
CCn1c(CSCc2c(Cl)cccc2Cl)n[nH]c1=S,RGS4–Galpha-o binding response,[2],55.9% (active)
CCC(=O)N1CCC(C(N)=O)(N2CCCCC2)CC1,RGS4–Galpha-o binding response,[2],133% (active)
same,GFP response vs DMSO,[4],99% (inactive)
same,GFP response vs DMSO,[5],102% (inactive)
same,GFP response vs DMSO,[6],99.8% (inactive)
same,GFP response vs DMSO,[7],104% (inactive)
same,percent response vs DMSO,[8],99.4% (inactive)
O=C(Nc1cccc(F)c1)c1coc(=O)c(Br)c1,RGS4–Galpha-o binding response,[2],83.8% (active)
COc1ccc(-n2c(SCC(=O)OC(C)C)nnc2-c2ccccn2)cc1,RGS4–Galpha-o binding response,[2],106% (active)
Cc1ccc(C)c(OCC(=O)N2CCN(C(=O)c3ccco3)CC2)c1,RGS4–Galpha-o binding response,[2],83.7% (active)
CCOC(=O)C1=C(c2ccccc2)N=C2SCC(=O)N2C1c1ccc(O)c(OC)c1 (stereo not given),RGS4–Galpha-o binding response,[2],121% (active)
CCOC(=O)c1oc2c(CN3CCN(C)CC3)c(O)ccc2c(=O)c1-c1ccc(Br)cc1,RGS4–Galpha-o binding response,[2],132% (active)
COc1ccc(CCC(=O)OCC(=O)Nc2ccc(C)c(S(=O)(=O)N(C)C)c2)cc1,RGS4–Galpha-o binding response,[2],84.4% (active)
O=C(Nc1ccc(-n2ccnc2P(=O)(O)c2ccccc2)cc1)c1ccccc1Br,RGS4–Galpha-o binding response,[2],138% (active)
O=C1CCC(=O)N(O)CCCCCNC(=O)CCC(=O)N(O)CCCCCNC(=O)CCC(=O)N(O)CCCCCN1,RGS4–Galpha-o binding response,[2],52.2% (active)
C/C(=N\NS(=O)(=O)c1ccc(Br)cc1)c1cccs1,RGS4–Galpha-o binding response,[2],120% (active)
C#C[C@]1(O)CC[C@H]2[C@@H]3CCC4=CC(=O)CC[C@@H]4[C@H]3CC[C@@]21CC,"GFP response, % of DMSO",[9],95.7% (inactive)
same,inhibition,[10],15.1% (inactive)
same,superoxide response (% of plate),[11],92.6% (inactive)
same,aptamer binding inhibition,[12],8% (inactive)
same,response,[13],-17.9% (inactive)
same,inhibition,[14],-1.43% (inactive)
same,response,[15],1.52% (inactive)
same,binding (% of control),[16],98% (inactive)
same,efflux inhibition (fraction of control),[17],-0.04 (inactive)
same,inhibition,[18],7% (inactive)
same,differentiation response,[19],2.89% (inactive)

# From PubChem BioAssay
